# Screens: PubChem, National Center for Advancing Translational Sciences (NCATS)
# HP1b binding inh = inhibitors of HP1-beta chromodomain binding to methylated histone tails; P83916; AlphaScreen HP1-beta / biotin-H3K9me3 peptide binding; Potency, µM (series often up to 114 µM), inactives show at the highest dose activity change, negative = inhibition, most hits filed as inhibitors; actives 0.56% (n = 390,000); AID 540317; further: potency means the concentration at half of the fitted maximal effect; nearly all actives have a fitted effect of over 70% in size
#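 HP1-beta protein (50 nM final) preincubated 30 min at room temperature with biotinylated H3(1-18)K9me3 peptide (50 nM) in PBS pH 7.4, 0.01% Tween-20, then compound added for 30 min. AlphaScreen streptavidin donor/nickel chelate acceptor beads (10 ug/mL final), 30 min dark, luminescence read.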
# Six1-Eya2 blk = inhibitors of human Six1/Eya2 interaction; activity change, % (no concentration beside the values); AlphaScreen GST-Six1/His-Eya2 binding, biochemical; hits give low values; Q15475+O00167; actives 0.56% (n = 360,000); in the data active means activity change below about -65%; inconclusive means mostly about -30% to -63%; further: on the % scale 0 is the no-effect control and ±100 the full control effect
#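 AlphaScreen with GST-Six1 and His-Eya2 (5X mix: 250 nM and 500 nM), glutathione donor and nickel acceptor beads; buffer 50 mM Tris pH 8.0, 300 mM NaCl, 1 mM TCEP; 1 h at 37 C in the dark.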
# G9a block = inhibitors of human histone lysine methyltransferase G9a | Q96KQ7 | G9a H3K9 monomethylation, AlphaScreen, 2 h | Potency, µM (top dose mostly 102 µM), inactives show at the highest dose activity, negative = inhibition, actives largely listed as inhibitors | actives 8.8% (n = 350,000) | AID 504332; further: potency means the concentration at half of the fitted maximal effect; on the % scale 0 is the no-effect control and ±100 the full control effect; nearly all actives have a fitted effect of over 75% in size
#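 Signal arises when biotinylated H3K9 peptide, once monomethylated, bridges streptavidin donor and antibody-captured acceptor beads. Enzyme at 20 nM was preincubated 15 min with test compounds; peptide 500 nM and SAM 20 uM then reacted for 2 h.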
# JMJD2A Tudor inh = JMJD2A Tudor domain (human) inhibition. actives 4.4% (n = 390,000). AID 504339. Potency, µM (top dose mostly 114 µM), inactives show at the top dose activity change, negative = inhibition, actives largely listed as inhibitors. AlphaScreen JMJD2A-Tudor / H3K4me3 peptide binding. O75164; further: potency means the concentration at half of the fitted maximal effect; on the % scale 0 is the no-effect control and ±100 the full control effect; nearly all actives have a fitted effect of over 50% in size
# BAZ2B block = blocks human BAZ2B. Potency, µM (highest dose often 114 µM), without a hit: top-dose activity change, negative = inhibition, actives largely listed as inhibitors. AlphaScreen BAZ2B-H3K14Ac peptide displacement. AID 504333. actives 4.4% (n = 360,000). Q9UIF8; further: potency means the concentration at half of the fitted maximal effect; on the % scale 0 is the no-effect control and ±100 the full control effect; nearly all actives have a fitted effect of over 60% in size
# Target sequence (Q9UIF8 whole entry, looked up): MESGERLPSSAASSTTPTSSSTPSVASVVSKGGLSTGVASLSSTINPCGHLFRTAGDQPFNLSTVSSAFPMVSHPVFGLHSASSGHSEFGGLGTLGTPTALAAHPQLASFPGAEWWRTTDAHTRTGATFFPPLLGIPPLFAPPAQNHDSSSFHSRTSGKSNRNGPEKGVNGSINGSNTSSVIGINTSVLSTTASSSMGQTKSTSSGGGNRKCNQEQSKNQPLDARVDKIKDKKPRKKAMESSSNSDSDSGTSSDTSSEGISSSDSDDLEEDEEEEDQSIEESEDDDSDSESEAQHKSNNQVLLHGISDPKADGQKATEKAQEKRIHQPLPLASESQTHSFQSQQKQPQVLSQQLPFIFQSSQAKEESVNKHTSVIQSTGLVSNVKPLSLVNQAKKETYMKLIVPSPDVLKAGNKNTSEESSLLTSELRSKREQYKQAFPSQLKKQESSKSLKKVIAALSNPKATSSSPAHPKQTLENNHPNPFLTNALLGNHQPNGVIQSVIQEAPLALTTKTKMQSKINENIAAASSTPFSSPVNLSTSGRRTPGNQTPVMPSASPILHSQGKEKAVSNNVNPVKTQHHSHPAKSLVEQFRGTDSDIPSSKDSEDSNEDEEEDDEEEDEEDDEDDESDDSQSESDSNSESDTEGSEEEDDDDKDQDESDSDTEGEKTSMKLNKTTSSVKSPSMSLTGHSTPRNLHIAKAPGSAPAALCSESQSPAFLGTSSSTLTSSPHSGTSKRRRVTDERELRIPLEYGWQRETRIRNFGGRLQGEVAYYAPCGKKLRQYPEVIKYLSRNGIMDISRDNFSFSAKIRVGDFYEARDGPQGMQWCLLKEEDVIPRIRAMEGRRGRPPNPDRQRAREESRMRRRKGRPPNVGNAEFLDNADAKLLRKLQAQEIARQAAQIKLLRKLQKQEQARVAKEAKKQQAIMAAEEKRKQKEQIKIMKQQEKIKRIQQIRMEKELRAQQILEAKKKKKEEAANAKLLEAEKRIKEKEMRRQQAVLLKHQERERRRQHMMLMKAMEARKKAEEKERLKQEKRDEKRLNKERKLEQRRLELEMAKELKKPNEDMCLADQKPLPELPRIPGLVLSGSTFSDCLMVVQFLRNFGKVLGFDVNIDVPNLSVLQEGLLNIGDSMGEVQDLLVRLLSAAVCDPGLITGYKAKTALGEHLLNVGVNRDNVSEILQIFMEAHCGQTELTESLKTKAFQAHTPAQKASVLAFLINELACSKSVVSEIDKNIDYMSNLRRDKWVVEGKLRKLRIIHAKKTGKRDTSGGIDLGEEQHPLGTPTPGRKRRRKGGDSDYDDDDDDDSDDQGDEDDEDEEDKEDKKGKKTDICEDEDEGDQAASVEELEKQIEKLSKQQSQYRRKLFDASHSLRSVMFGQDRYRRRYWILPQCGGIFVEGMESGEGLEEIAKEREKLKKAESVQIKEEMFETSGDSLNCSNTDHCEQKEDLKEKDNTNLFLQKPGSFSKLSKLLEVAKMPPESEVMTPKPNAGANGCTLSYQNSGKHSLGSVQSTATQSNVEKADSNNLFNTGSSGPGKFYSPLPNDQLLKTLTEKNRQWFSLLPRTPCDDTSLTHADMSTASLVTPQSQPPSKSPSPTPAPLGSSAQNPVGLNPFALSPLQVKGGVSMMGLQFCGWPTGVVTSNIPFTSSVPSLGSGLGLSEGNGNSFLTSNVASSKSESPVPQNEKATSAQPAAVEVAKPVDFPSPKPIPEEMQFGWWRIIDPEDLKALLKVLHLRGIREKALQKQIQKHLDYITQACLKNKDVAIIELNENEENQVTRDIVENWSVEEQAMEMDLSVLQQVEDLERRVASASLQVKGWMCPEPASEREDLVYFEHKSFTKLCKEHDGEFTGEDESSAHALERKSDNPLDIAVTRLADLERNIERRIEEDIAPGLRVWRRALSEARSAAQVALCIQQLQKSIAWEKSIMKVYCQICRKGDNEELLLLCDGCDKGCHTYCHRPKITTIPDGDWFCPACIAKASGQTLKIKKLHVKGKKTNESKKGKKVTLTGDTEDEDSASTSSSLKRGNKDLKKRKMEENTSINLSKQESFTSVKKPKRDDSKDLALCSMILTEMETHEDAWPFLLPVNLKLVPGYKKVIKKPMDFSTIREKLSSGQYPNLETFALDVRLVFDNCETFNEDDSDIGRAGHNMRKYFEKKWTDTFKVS
#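 BAZ2B 50 nM plus b-H3(5-23)K14Ac 50 nM, PBS pH 7.4/0.01% Tween-20, 30 min RT; compound added (max 110 uM), 30 min RT; streptavidin donor/Ni-chelate acceptor beads 10 ug/mL final, 20 min dark; AlphaScreen read.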
# CtBP-E1A blk = blocks the CtBP interaction with E1A; AlphaScreen GST-E1A/His-CtBP binding, 1536-well; hits give low values; activity change, % (test concentration not listed); actives 0.49% (n = 340,000); AID 651724; in the data active means activity change below about -65%; inconclusive means mostly about -30% to -63%; further: on the % scale 0 is the no-effect control and ±100 the full control effect
#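 GST-E1A and His-tagged CtBP (125 nM each as 5X stock) were preincubated with pin-transferred compound for 2 h at 37 °C in the dark, then glutathione donor and nickel acceptor beads were added for 1 h before AlphaScreen reading.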
# * hit, by the source's call; ? = inconclusive; . = no result shown; [ ] = remark or other dose. Hits are enriched below; roughly 10% of the tested compounds scored in any of these assays. Unless noted, the call rests on the fitted dose curve; in most records, active means well fitted inhibition curve with a large enough effect; inconclusive means small, poorly fitted or top-dose-only effect; inactive means no such curve, though single readings can be large or run the other way.
SMILES,HP1b binding inh,Six1-Eya2 blk,G9a block,JMJD2A Tudor inh,BAZ2B block,CtBP-E1A blk
CCC(=O)N(C1=C(NC)C(=O)c2ccccc2C1=O)C(C)C,2.8%,2.4,-39.9%,-17.2%,-24.7%,.
COc1ccc(C(=O)Nc2ccc(N3CCOCC3)cc2)cc1OC,8.5%,2.6,3.8%[59 µM],-9.8%,7.1%,-6.2
Cc1nn(-c2ccccc2)c2c1C(c1ccc(Br)s1)C(C#N)=C(N)O2 (centres undefined),?,14.9,15.8µM*,12.6µM*,11.2µM*,.
CN(C)CCCSc1nc2ccccc2s1,?,-11.4,14.1µM*,-32.8%,?,-15.2
CCCC(=O)NC(c1ccc(N(C)C)cc1)c1c(O)ccc2ccccc12 (centres undefined),50.1µM*,-11.8,31.6µM*,31.6µM*,17.8µM*,-26.2
COc1ccc2c(c1)c(C(=O)CN1CCN(Cc3ccccc3)CC1)c(C)n2C,21.6%,-8.9,.,-18.6%,-4.2%,-0.3
O=C(c1ccccc1)N1CCN(c2ccc([N+](=O)[O-])cc2-n2cccc2)CC1,19.3%,-4.9,.,?,28.2µM*,.
CC(NC(=O)c1ccc(Nc2nc3ccccc3n3nnnc23)cc1)c1ccccc1 (centres undefined),25.4%,.,-12.3%[59 µM],-8.9%,-25.6%,.
COc1ccc(C2=CC(c3ccc(F)cc3)n3nnnc3N2)cc1 (centres undefined),52.3%,6.5,0.9%[59 µM],-19.8%,5.0%,5.4
O=C(Nc1cccnc1)c1ccc(NS(=O)(=O)c2cccc([N+](=O)[O-])c2)cc1,38.2%,-8.3,?,-16.1%,3.0%,-3.2
O=C(c1ccccc1)c1ccccn1,30.4%,-2.0,10.6%,-6.2%,-0.9%,7.3
Cc1c(C)c2c(c(C)c1O)CCC(C)(C(=O)O)O2 (centres undefined),19.3%,7.2,14.1µM*,-2.2%,4.9%,-13.7
CCOc1cc(C(=S)N2CCOCC2)ccc1OC(=O)c1cccc(C)c1,-6.0%,-7.6,?,?,-36.1%,.
CCc1c(C)nc2nc(NC(C)=O)[nH]n2c1=O,13.5%,-1.9,?,-27.8%,-10.1%,1.0
COC(=O)c1c(-c2ccc(Cl)cc2)noc1N1CCN(c2cccc(C(F)(F)F)c2)CC1,50.7%[57 µM],.,16.3%[59 µM],18.2%,22.4%,.
Cc1cc(=O)[nH]c(SCCOc2ccc(OC(C)C)cc2)n1,4.3%,3.7,14.1µM*,?,-32.0%,-0.2
Cc1ccc2c(c1)C1C=CCC1C(C(=O)O)N2 (centres undefined),.,.,3.98µM*,.,6.31µM*,.
Cn1c(=O)n(C)c2cc(N3CCOCC3)c(NC(=O)c3ccc(F)cc3)cc21,28.4%,3.2,10.8%[0.0925 µM],0.0%,?,-0.1
O=C(Nc1ccccc1N1CCCC1)c1ccc([N+](=O)[O-])o1,-15.2%,-10.3,2.5%[12.7 µM],?,31.6µM*,-20.8
NC(=O)Nc1ccc(Oc2ncc(C(F)(F)F)cc2Cl)cc1,-10.8%,8.3,5.2%,?,-4.0%,5.0
COc1ccc(OC)c(NC(=S)NCc2ccco2)c1,16.5%,-10.1,.,-18.3%,.,-1.7
COc1ccc(-n2c(CNC(=O)COc3ccc(Cl)cc3Cl)n[nH]c2=S)cc1,72.6%,23.0,7.94µM*,-6.1%,0.3%,.
CCn1c(CNC(=O)c2cccc(C)c2)nnc1SCC(=O)NC1=NCCS1,16.7%,-1.3,-46.3%,-1.8%,-14.5%,-3.1
Cc1ccc(CCNC(=O)c2c(C)oc3nc(C)nc(N4CCOCC4)c23)cc1,78.2%,.,-0.1%[59 µM],-17.2%,14.1%[57.1 µM],.
O=C(O)c1ccccc1NS(=O)(=O)c1ccc(NNC(=S)Nc2ccc(OC(F)F)cc2)c([N+](=O)[O-])c1,10µM*,?,10µM*,25.1µM*,7.94µM*,-16.4
SMILES,HP1b binding inh,Six1-Eya2 blk,G9a block,JMJD2A Tudor inh,BAZ2B block,CtBP-E1A blk
COC(=O)c1ccc(-c2nc(O)c(C)s2)cc1,?,-8.3,7.08µM*,-28.7%,?,-11.3
Cc1cc(F)ccc1NC(=O)c1ccc(NS(=O)(=O)c2cccs2)cc1,.,-12.6,.,.,.,26.7
Cc1ccc(C(=O)N[C@@H](Cc2ccccc2)C(=O)N2CCC3(CC2)NCCc2[nH]cnc23)cc1C,41.2%,-4.1,79.4µM*,24.1%,-30.2%,.
Cc1nc(CCNC(=O)CC2C(=O)NCCN2Cc2ccccc2)nc2c1CCC2 (centres undefined),16.3%,18.0,50.1µM*,-25.7%,-34.3%,-10.0
CC(C)S(=O)(=O)c1csc(C(=O)NN)c1Cl,32.1%,2.1,44.7µM*,-10.1%,-9.1%,-8.4
Cc1ccc(NC(=O)c2cc(N(C)C)ccc2[P+](=O)O)cc1,5.3%,2.6,28.2µM*,?,?,8.1
S=c1[nH]ncn1/N=C/c1ccccc1,42.2%,2.3,26.0%[2.33 µM],6.31µM*,-8.2%,9.0
O=C(O)CCn1c(-c2ccccn2)nc2ccccc21,-15.6%,-2.0,.,22.4µM*,-6.5%,5.9
O=C(CSc1ncn[nH]1)NNC(=O)c1ccccc1,37.3%,-5.6,8.9%[0.501 µM],7.94µM*,4.6%,7.7
CCn1cc(/C=C/C(=O)Nc2ccc(C)cc2Br)cn1,41.9%,1.0,17.4%[59 µM],-2.1%,3.7%,-4.9
CC1(C)Cc2ccccc2C2CC(O)C(=O)N21 (centres undefined),-13.3%,0.0,22.4µM*,89.1µM*,-29.6%,-2.8
O=C(Cn1c(=O)c2ccccc2n(CC(=O)Nc2ccc(F)cc2)c1=O)NCCc1ccccc1,31.7%,.,-14.1%[59 µM],-3.8%,?,.
COc1ccc(/C=C/C(=O)Oc2cccc(/C=N/NC(=O)COc3c(C)cccc3C)c2)cc1,19.7%,9.1,-80.4%[12.7 µM],2.5%,100µM*,-7.8
Cc1cc(C(=O)O)ccc1-c1ccc(/C=N/n2cnnc2)o1,33.0%,5.9,56.2µM*,2.1%,1.5%,3.6
C=CCn1c(CSc2nc3ccccc3s2)n[nH]c1=S,4.4%,-5.8,4.47µM*,50.1µM*,10.3%,2.9
CC(C)(C)n1cnc2cc(NCc3ccccc3Cl)ccc21,?,.,15.8µM*,39.8µM*,31.6µM*,.
COc1ccc(NC(=O)CSc2ncc(-c3ccc(F)cc3)n2Cc2ccco2)cc1,?,0.0,28.2µM*,56.2µM*,31.6µM*,-12.1
